The list is not random: actives were taken first. Their share in the collection is about 3.8%.
PAFAH1B2 FP inh – blocks human PAF acetylhydrolase 1b catalytic subunit 2; inhibition, % at 3.39 µM; hit rate 1.2% among 340,000; recombinant PAFAH1B2, FP-rhodamine activity probe, fluorescence polarization; AID 492953; P68402;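 active means inhibition above the mean of all tested compounds plus 3 SD, cut at about 24% in these data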
Target sequence (P68402 whole entry, looked up): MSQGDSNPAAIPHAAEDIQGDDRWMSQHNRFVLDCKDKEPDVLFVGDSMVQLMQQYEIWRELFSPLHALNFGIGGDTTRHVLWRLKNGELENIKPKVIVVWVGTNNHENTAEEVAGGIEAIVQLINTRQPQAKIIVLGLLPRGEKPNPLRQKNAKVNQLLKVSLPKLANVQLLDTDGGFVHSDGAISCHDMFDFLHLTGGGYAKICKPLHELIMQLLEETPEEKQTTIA
DSG3 Ab inh – human desmoglein-3 autoantibody binding inhibition | P32926 | DSG3-coupled beads, scFv-anti-DSG3-GFP binding, flow cytometry; hits give low values | binding (percent of control), % at 10 µM | hit rate 0.48% among 310,000 | AID 588358;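 active means binding more than 3 SD below its plate's average and above zero; inconclusive means below that plate limit but binding exactly zero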;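 further: hits lower antibody fragment binding to DSG3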
PfM18AAP inh – PfM18AAP enzyme inhibition. hit rate 1.2% among 290,000. recombinant PfM18AAP, H-Glu-NHMec fluorogenic cleavage. inhibition, % at 7.35 µM;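 active means inhibition above the campaign mean inhibition over all tested compounds plus 3 SD, cut at about 28% in these data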
pPAFAH FP inh – inhibitors of human plasma PAF acetylhydrolase (pPAFAH); hit rate 1.5% among 330,000; recombinant pPAFAH, FP-rhodamine probe fluorescence polarization; Q13093; inhibition, % at 3.39 µM;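 active means inhibition above the mean inhibition across the screen plus 3 SD, cut at about 25% in these data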;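 further: inhibitors block binding of the rhodamine activity-based probe so polarization drops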
Target sequence (Q13093 whole entry, looked up): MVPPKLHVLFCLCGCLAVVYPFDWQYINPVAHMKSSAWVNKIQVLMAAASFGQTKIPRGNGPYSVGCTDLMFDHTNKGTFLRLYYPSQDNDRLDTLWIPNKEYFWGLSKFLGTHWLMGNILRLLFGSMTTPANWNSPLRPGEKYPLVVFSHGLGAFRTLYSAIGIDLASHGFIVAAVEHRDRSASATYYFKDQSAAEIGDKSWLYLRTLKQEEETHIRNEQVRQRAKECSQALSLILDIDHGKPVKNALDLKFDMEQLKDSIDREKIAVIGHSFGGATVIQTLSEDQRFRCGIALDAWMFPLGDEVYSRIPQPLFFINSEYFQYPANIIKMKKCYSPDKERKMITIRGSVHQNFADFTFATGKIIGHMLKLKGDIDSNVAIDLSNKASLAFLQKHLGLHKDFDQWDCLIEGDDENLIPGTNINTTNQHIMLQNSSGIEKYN
PAFAH2 FP inh – inhibitors of human PAFAH2 | Q99487 | recombinant PAFAH2, FP-rhodamine activity probe, fluorescence polarization | inhibition, % at 3.39 µM | hit rate 0.99% among 340,000 | AID 492956;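 active means inhibition above the mean over all tested compounds plus 3 SD, cut at about 30% in these data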;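 further: inhibitors block probe labeling of enzyme so polarization drops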
PAFAH1B3 inh – inhibitors of human PAFAH1B3; Q15102; recombinant PAFAH1B3, FP-rhodamine probe, fluorescence polarization; inhibition, % at 3.39 µM; hit rate 0.28% among 340,000; AID 492972;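 active means inhibition above the screen-wide average of all tested compounds plus 3 SD, cut at about 25% in these data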
Hits are given with their value; - = inactive; ? = inconclusive; . = not tested or not shown.

SMILES | PAFAH1B2 FP inh | DSG3 Ab inh | PfM18AAP inh | pPAFAH FP inh | PAFAH2 FP inh | PAFAH1B3 inh
CC1CCc2c(sc3nc(CN4CCOCC4)nc(NS(=O)(=O)c4cccc([N+](=O)[O-])c4)c23)C1 (stereo unspecified) | - | - | - | 25 | - | -
Fc1ccc(-n2c(Cn3nnc4ccccc43)n[nH]c2=S)cc1 | - | - | 30 | - | - | -
O=C(O)Cc1ccc(O)c(O)c1 | - | - | . | - | - | -
Cc1ccc(-c2cc(C(F)F)nc(NCc3cccs3)n2)cc1 | - | - | - | - | - | -
Oc1ccc(N=Nc2ccc3c(c2)OCCO3)c2ncccc12 | - | - | - | 28 | - | -
O=C(COC(=O)CCC1CCCC1)Nc1ccccc1Br | - | . | . | 34 | - | -
O=C(CSc1nnc(CNC(=O)c2ccco2)o1)Nc1ccccc1 | - | - | - | - | - | -
Cc1ccccc1NC(=O)c1cc2ccccc2o1 | - | - | - | - | - | -
CCc1cc(/C(Cc2ccc3ccccc3n2)=N\O)c(O)cc1O | - | - | - | - | - | 41
O=C(Nc1ccccc1-c1ccccc1)c1ccccc1 | - | - | - | - | - | -
O=C1ON=C(c2ccccc2)/C1=C/c1ccc(OS(=O)(=O)c2ccccc2)cc1 | 101 | - | - | - | - | -
CCN(CC)Cc1nc2nc(Cl)c(Cl)nc2[nH]1 | . | - | . | . | . | .
O=C(Cc1ccccc1F)Nc1cccc(S(=O)(=O)N2CCCCC2)c1 | . | - | . | . | . | .
CC1CCC(NC(=O)C(NS(=O)(=O)c2ccc(Br)cc2)C(C)C)CC1 (stereo unspecified) | . | - | . | . | . | .
Fc1ccc(CSc2ncnc3scc(-c4ccccc4)c23)cc1 | - | - | - | - | - | -
COc1cc(/C=N/NC2=NCCCCC2)ccc1O | - | - | - | - | - | -
CC(=O)c1ccc(N(C(=O)c2csnn2)C(C(=O)NC(C)(C)C)c2cccs2)cc1 (stereo unspecified) | - | - | - | - | - | -
O=C(COC(=O)c1ccc2c(c1)S(=O)(=O)c1ccccc1C2=O)NC1CC1 | - | - | - | 30 | - | -
O=C(N/N=C/c1cc(Cl)cc([N+](=O)[O-])c1O)NC12CC3CC(CC(C3)C1)C2 | 59 | - | - | - | 53 | -
O=C(c1cccc([N+](=O)[O-])c1)c1ccc2[nH]c(=O)[nH]c2c1 | - | - | - | - | - | -
O=C(COC(=O)c1ccc(Cl)nc1)Nc1ccc2ccccc2c1 | - | - | . | . | - | -
COc1nc(NC2OC(CO)C(O)C(O)C2O)c(N)c(=O)[nH]1 (stereo unspecified) | - | - | . | . | - | -
Cc1ccc(S(=O)(=O)N2CCN(C(C)C(=O)NCC(C)c3ccccc3)CC2)cc1 (stereo unspecified) | 29 | - | . | - | - | -
COc1cc(/C=C(\C#N)c2nc3c(s2)CCCC3)ccc1O | . | . | - | 35 | . | .
COc1ccccc1NC(=S)N/N=C/c1ccc(O)cc1 | - | - | - | - | - | -
SMILES | PAFAH1B2 FP inh | DSG3 Ab inh | PfM18AAP inh | pPAFAH FP inh | PAFAH2 FP inh | PAFAH1B3 inh
COCCCN1C(=O)C(CC(=O)NCc2cccc3ccccc23)CC(C(=O)N(C)C)=C1C (stereo unspecified) | . | - | . | . | . | .
CN1CCN(C2=C(Cl)C(=O)N(C3CCCCC3)C2=O)CC1 | - | - | - | - | - | -
O=C(O)c1cccc(CSc2nc(-c3ccccc3)cc(C(F)(F)F)n2)c1 | - | - | - | 25.6 | - | -
Cc1ccc(-c2cc(C(F)F)nc(NCc3cccnc3)n2)cc1 | - | - | - | 25.6 | - | -
O=C1C(Cl)=C(O)C2(Cl)C(Cl)=C(Cl)C12Cl (stereo unspecified) | - | - | . | . | - | -
COc1ccc(-c2oc(=O)c3cc(OC)c(OC)cc3c2-c2ccc3c(c2)OCO3)cc1 | - | . | . | 27 | - | -
CCCCn1c(N)c(N(CCOC)C(=O)CN2c3ccccc3CC2C)c(=O)[nH]c1=O (stereo unspecified) | - | - | - | - | - | -
CCN(CC)S(=O)(=O)c1ccc(C(=O)NNC(=O)C2CCN(S(=O)(=O)c3ccc(Cl)cc3)CC2)cc1 | 36 | - | - | - | - | -
COC(=O)c1ccccc1NC(=O)CSc1nc(N)cc(=O)[nH]1 | - | 55.6 | - | - | - | -
Cc1c(Cl)cccc1N=C1NC(=O)CS1 | . | - | . | . | . | .
CCCSc1cc(=O)n(-c2ccc(F)cc2)nc1C(=O)OCC | - | - | - | - | - | -
Cc1c(Cl)ccc2c1NC(=O)C21NC(CCC(N)=O)[C@H]2C(=O)N(c3ccc(Cl)cc3)C(=O)[C@H]21 (stereo partly specified) | - | . | - | 25 | - | -
CCOC(=O)c1c(NC(=O)C(C)Sc2cccc[n+]2[O-])sc2c1CCN(Cc1ccccc1)C2 (stereo unspecified) | - | - | - | 33 | - | -
CC(C)(C)NC(=O)C(=O)NNC(=O)COc1ccc(Br)cc1 | 31 | - | - | - | - | -
N/C(Cc1cccs1)=N\OC(=O)COc1ccc(Br)cc1 | 28 | - | - | - | - | -
O=C(O)C1(S(=O)(=O)CCC(F)=C(F)F)CC1 | - | - | - | - | - | -
O=C(COC(=O)C1COc2ccccc2O1)Nc1ccccc1OC(F)F (stereo unspecified) | - | - | . | - | - | -
COc1ccc(OC)c(CNC(=O)Cc2c(C(=O)O)[nH]c3ccc(Cl)cc23)c1 | - | - | - | - | - | -
CSc1cccc(-n2cc(-c3ccc4c(c3)OCO4)[nH]c2=O)c1 | - | - | 29 | - | - | -
O=C(O)c1ccc(-n2cccc2/C=C2/NC(=O)N(c3cccc(Cl)c3)C2=O)cc1 | - | - | - | . | - | -
COc1ccc2nc(NC(=O)c3sc4nc(C)cc(C)c4c3N)sc2c1 | - | 74 | - | - | - | -
Nc1cccc(-c2nc3cc(S(=O)(=O)c4ccc5oc(-c6cccc(N)c6)nc5c4)ccc3o2)c1 | - | 77 | - | - | - | -
O=C(Cc1ccc(Cl)c(Cl)c1)Nc1ccccc1N1CCCC1 | - | - | - | . | - | -
O=C(NCCC(=O)N1CCc2ccccc21)c1ccccc1Cl | - | - | - | - | - | -
CN(C(=O)c1sc2nc(N3CCOCC3)c3c(c2c1N)CCCC3)c1ccccc1 | - | - | - | - | - | -
SMILES | PAFAH1B2 FP inh | DSG3 Ab inh | PfM18AAP inh | pPAFAH FP inh | PAFAH2 FP inh | PAFAH1B3 inh
CN(C)C(=O)c1cc(C(=O)c2ccc(F)cc2C(F)(F)F)c[nH]1 | - | - | - | 30 | - | -
O=C(OCCOCCN=C1NS(=O)(=O)c2ccccc21)c1ccc(F)cc1 | - | 48 | - | - | - | -
COc1ccccc1NC(=O)C1CC(O)CN1C(=O)Oc1ccccc1 (stereo unspecified) | - | - | - | - | - | -
O=C1c2ccccc2C(=O)N1CCCCN1CCN(CCCCN2C(=O)c3ccccc3C2=O)CC1 | . | . | - | . | . | .
Cc1ccc(S(=O)(=O)N2[C@@H](c3ccc(Br)cc3)C(C(=O)O)=CC[C@H]2c2ccc(C(C)C)cc2)cc1 | 89 | - | . | - | - | -
Cc1c(N=NC2=C(O)CCCC2=O)c(=O)n(-c2ccccc2)n1C | - | - | 32 | - | - | -

Screening results from PubChem.
